Screens as filed in PubChem BioAssay.
An excerpt weighted towards active compounds, which were near 0.86% of everything screened.
A1 inhib: inducers of caspase activity in MEF A1-2A-BIM cells, primary screen, A1 inhibitor project, cell-based, CaspaseGlo luminescence; caspase-Glo luminescence, 3 h; percent of clofoctol signal, DMSO as zero; caspase activation, % (concentration not given with the values); hit rate 0.51% among 21,000;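 active means most replicate scores above 10, or exactly half above 10 with mean activity above 10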;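 further: effector caspase 3 and 7 activity cleaving a DEVD luciferin substrate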
BJeLR viability: BJeLR cell viability loss, primary screen, luminescence, CellTiterGlo ATP. BJeLR fibroblasts viability, 48 h; HRASV12, hTERT and SV40 LT/ST transformed. viability loss activity score, % (concentration not given with the values). hit rate 0.64% among 30,000. AID 2275, 2010; in the data active means viability loss activity score above about 50%;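 further: higher score means fewer live cells and less ATP luminescence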
Each line names hits and unclear results; the compound was inactive in the other large screens.

C=C1[C@@H](C)[C@H]2[C@H](Cc3ccccc3)NC(=O)[C@]23OC(=O)/C=C\[C@H](O)CCC[C@@H](C)C/C=C/[C@H]3[C@@H]1O	A1 inhib 30
O=C1NC(=O)N(c2ccccc2)C(=O)/C1=C/c1ccco1	none
CCC(=O)O[C@H]1CCC2C3CCC4=CC(=O)CC[C@]4(C)C3CC[C@@]21C (stereo partly drawn)	none
CC1=C[C@H]2[C@]3(O)[C@H](C)[C@@H](O)[C@@]4(O)[C@H]([C@@H]3C=C(CO)C[C@]2(O)C1=O)C4(C)C	none
C=CC(C)(C)[C@@]12C[C@H]3C(=O)N/C(=C\c4cnc[nH]4)C(=O)N3[C@@H]1Nc1ccccc12	none
CC[C@H]1CN2CCc3cc(OC)c(OC)cc3[C@@H]2C[C@@H]1C[C@H]1NCCc2cc(O)c(OC)cc21	A1 inhib 19, BJeLR viability 94
N#CC(C#N)=Cc1ccc(O)c(O)c1	none
CC1=C(C(=O)OC(C)(C)C)C2(C(=O)Nc3ccccc32)C(C#N)=C(N)O1 (stereo not drawn)	none (no result: A1 inhib)
CN1CCc2c(c(N3CCCCC3)nc3n[nH]c(N)c23)C1	none
CO[C@H]1[C@@H](O)[C@@H](C)O[C@@H](OC2CCC3(C)C(CC[C@@H]4[C@@H]3CCC3(C)C(C5=CC(=O)OC5)C(O)CC43O)C2)[C@@H]1O (stereo partly drawn)	BJeLR viability 111
CO[C@H]1[C@@H](O)[C@@H](C)O[C@@H](O[C@@H]2C=C3C(OC(C)=O)CC4(O)C(CC[C@]5(C)[C@@H](C6=CC(=O)OC6)CC[C@]45O)[C@@]3(C)CC2)[C@@H]1O (stereo partly drawn)	BJeLR viability 115
c1cncc([C@H]2CCCCN2)c1	none
C/C1=C/C(=O)O[C@@H]2C[C@@H](CC[C@H](C)/C=C\CC1)O[C@@](O)([C@@H]1CSC(=O)N1)C2	A1 inhib 23
Cc1cc(O)cc2oc(=O)c3c(O)cc(O)cc3c12	none
CC[C@@]1(O)C(=O)OCc2c1cc1n(c2=O)-c2cc3ccccc3nc2C1	BJeLR viability 121
CC1=CC2OC3[C@H](O)C[C@@](C)([C@]34CO4)[C@@]2(CO)[C@H](O)C1=O (stereo partly drawn)	BJeLR viability 74
CC1(C)C(C(=O)Nc2ccccc2C#N)C1(C)C	none
C/C=C\C(C)=C\[C@H](C)C(=O)C[C@H](O)CC1CC(=O)NC(=O)C1	none
CO[C@H]1[C@H](O)[C@H](O[C@H]2CC[C@]3(C)C4CC[C@]5(C)[C@H](C6=CC(=O)OC6)CC[C@]5(O)C4CC[C@@H]3C2)O[C@@H](C)[C@@H]1O[C@@H]1O[C@H](CO[C@@H]2O[C@H](CO)[C@@H](O)[C@H](O)[C@H]2O)[C@@H](O)[C@H](O)[C@H]1O (stereo partly drawn)	BJeLR viability 100
COC[C@H]1OC(=O)c2coc3c2[C@@]1(C)C1=C(C3=O)[C@@H]2CCC(=O)[C@@]2(C)C[C@H]1OC(C)=O	A1 inhib 62
COC(=O)[C@@]1(O)C[C@@H]2O[C@@]1(C)n1c3ccccc3c3c4c(c5c6ccccc6n2c5c31)C(=O)NC4	A1 inhib 13 (no result: BJeLR viability)
C=CCN1CC[C@]23c4c5ccc(O)c4OC2C(=O)CC[C@@]3(O)[C@H]1C5 (stereo partly drawn)	none
CC12C/C(=C\c3ccccc3)C(=O)C[C@@H]1CCC1C2CCC2(C)C1CC[C@]2(C)O (stereo partly drawn)	none
C=C1C(=O)O[C@@H]2[C@H]3C(=C)[C@@H](O)C[C@H]3C(=C)C[C@@H](O)[C@@H]12	none
CO[C@H]1[C@H](O)[C@H](O[C@H]2CC[C@]3(C)C4CC[C@]5(C)[C@H](C6=CC(=O)OC6)CC[C@]5(O)C4CC[C@@H]3C2)O[C@@H](C)[C@@H]1O (stereo partly drawn)	BJeLR viability 116
COc1ccc(CC2C(=O)OCC2Cc2ccc3c(c2)OCO3)cc1OC (stereo not drawn)	none
CC[C@H]1CN2CC[C@H]1C[C@H]2[C@H](O)c1ccnc2ccc(OC)cc12	none
NC(N)=NC(N)=Nc1ccc(Cl)cc1	none
COc1ccccc1CCNCc1ccccc1C(F)(F)F	none
